# In the supplement of paper PMC6411743:
# ± gives the standard deviation of the averaged measurements. Targets with the largest changes are over-represented here; the source holds about 6,200 in all.
# Key:
# Test in all cases: NP40-soluble protein abundance relative to vehicle (solubility fold change) (ratio); higher = more soluble protein in presence of AMP-PNP
# DDX52 = target: T1, DDX52 (UniProt Q9Y2R4)
# T1 sequence (whole entry): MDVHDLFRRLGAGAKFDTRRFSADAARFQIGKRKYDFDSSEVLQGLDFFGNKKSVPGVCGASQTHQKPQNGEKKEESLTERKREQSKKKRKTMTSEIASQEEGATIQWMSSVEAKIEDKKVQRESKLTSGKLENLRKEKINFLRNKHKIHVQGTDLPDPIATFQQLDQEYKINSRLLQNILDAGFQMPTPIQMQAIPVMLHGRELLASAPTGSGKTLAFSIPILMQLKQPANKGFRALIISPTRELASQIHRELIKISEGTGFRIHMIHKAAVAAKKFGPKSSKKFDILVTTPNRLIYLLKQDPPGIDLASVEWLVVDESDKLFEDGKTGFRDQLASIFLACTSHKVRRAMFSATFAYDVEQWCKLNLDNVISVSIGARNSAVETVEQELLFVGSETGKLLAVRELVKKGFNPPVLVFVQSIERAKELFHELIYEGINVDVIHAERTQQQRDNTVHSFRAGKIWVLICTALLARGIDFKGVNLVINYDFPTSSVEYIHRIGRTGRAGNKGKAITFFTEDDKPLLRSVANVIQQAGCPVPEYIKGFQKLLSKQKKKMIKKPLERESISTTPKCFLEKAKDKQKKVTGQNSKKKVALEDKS
# How it was run: (§1)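 In three independent experiments, Jurkat crude lysate made by Dounce homogenisation was treated for 10 min at room temperature and then 3 min at 37 °C with eight concentrations ranging from 0.1 to 10 mM. It was then solubilised with 0.8% NP40 plus benzonase for 60 min at 4 °C and ultracentrifuged. The supernatant was TMT-labelled for LC-MS/MS, and each value is the fold change against the detergent-processed vehicle for the same replicate, using vsn-normalised intensities.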
# NKIRAS1 = target: T2, NKIRAS1 (UniProt Q9NYS0)
# T2 sequence (whole entry): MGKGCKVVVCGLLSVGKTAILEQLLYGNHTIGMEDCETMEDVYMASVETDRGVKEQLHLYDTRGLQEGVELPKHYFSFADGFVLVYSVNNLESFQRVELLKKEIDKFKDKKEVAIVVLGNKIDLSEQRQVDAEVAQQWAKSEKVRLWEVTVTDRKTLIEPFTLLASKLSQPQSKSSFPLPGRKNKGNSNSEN
# How it was run: as §1
# POLG2 = target: T3, POLG2 (UniProt Q9UHN1)
# T3 sequence (whole entry): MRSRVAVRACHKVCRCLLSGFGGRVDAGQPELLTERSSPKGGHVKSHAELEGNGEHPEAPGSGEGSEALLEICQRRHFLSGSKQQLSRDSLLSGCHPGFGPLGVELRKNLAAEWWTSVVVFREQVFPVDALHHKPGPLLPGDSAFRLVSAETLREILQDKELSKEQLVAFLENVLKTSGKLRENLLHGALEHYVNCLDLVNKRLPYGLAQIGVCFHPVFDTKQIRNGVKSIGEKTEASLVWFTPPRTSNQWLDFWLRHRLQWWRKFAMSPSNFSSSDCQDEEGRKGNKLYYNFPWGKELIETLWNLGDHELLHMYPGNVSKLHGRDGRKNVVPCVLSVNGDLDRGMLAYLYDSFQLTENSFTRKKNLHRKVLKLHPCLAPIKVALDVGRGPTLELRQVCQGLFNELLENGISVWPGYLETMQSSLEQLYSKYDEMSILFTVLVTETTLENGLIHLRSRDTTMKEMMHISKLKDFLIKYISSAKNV
# How it was run: as §1
# PRKRIP1 = target: T4, PRKRIP1 (UniProt Q9H875)
# T4 sequence (whole entry): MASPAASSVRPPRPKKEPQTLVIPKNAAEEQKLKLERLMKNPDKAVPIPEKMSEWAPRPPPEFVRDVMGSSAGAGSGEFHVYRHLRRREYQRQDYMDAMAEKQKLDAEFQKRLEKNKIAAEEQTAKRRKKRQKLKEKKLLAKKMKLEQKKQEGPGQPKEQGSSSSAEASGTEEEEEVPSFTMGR
# How it was run: as §1
# SNX6 = target: T5, SNX6 (UniProt Q9UNH7)
# T5 sequence (whole entry): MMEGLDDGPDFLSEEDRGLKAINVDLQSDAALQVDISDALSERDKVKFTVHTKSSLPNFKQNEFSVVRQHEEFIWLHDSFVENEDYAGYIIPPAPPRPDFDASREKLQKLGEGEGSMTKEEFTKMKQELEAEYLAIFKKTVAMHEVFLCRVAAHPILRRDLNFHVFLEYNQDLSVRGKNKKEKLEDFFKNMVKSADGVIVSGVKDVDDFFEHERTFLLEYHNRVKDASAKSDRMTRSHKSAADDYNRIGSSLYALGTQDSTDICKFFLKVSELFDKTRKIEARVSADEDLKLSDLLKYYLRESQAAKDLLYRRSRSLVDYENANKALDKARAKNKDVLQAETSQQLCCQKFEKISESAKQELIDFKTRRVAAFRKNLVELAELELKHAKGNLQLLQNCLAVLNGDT
# How it was run: as §1
# TFIP11 = target: T6, TFIP11 (UniProt Q9UBB9)
# T6 sequence (whole entry): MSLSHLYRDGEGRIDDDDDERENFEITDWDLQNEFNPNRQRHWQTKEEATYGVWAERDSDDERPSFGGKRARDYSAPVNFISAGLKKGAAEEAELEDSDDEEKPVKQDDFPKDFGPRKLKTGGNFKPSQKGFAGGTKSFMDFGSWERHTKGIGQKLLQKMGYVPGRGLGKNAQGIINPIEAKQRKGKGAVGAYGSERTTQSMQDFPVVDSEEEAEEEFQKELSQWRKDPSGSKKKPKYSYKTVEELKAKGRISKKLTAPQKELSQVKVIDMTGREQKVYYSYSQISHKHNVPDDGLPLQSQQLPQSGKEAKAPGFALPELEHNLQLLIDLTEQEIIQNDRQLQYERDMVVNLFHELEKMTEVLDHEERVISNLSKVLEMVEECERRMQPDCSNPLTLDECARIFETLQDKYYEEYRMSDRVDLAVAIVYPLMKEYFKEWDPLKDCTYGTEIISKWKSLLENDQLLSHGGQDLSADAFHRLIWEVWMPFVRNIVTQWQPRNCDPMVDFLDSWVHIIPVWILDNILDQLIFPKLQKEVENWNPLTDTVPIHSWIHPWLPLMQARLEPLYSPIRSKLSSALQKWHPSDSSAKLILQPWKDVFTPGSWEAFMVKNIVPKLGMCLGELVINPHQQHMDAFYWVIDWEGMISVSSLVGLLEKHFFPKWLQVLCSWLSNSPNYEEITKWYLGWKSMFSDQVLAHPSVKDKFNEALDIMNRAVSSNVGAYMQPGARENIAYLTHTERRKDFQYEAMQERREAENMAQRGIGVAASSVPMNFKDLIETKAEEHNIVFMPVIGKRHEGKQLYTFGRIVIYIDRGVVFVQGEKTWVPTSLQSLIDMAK
# How it was run: as §1
# UniProt Q9BY77|Q9BY77-2 = target: T7, UniProt Q9BY77|Q9BY77-2
# T7 sequence (whole entry): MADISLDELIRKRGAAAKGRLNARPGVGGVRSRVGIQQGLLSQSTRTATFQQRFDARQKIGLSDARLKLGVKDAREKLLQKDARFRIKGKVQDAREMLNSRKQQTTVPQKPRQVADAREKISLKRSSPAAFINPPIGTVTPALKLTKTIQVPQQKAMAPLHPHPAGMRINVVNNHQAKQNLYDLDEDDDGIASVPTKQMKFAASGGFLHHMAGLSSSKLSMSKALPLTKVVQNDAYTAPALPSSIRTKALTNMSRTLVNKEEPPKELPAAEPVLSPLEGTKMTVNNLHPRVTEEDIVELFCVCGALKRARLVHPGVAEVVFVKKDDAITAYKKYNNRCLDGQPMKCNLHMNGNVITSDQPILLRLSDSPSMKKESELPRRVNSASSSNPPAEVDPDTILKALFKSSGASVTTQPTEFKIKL
# How it was run: as §1
smiles,measurement,setting,value
Nc1ncnc2c1ncn2[C@@H]1O[C@H](COP(=O)(O)OP(=O)(O)NP(=O)(O)O)[C@@H](O)[C@H]1O [adenylyl imidodiphosphate],NP40-soluble protein abundance,DDX52; concentration: 1mM,1.08 ± 0.094
same,NP40-soluble protein abundance,DDX52; concentration: 2mM,1.1 ± 0.047
same,NP40-soluble protein abundance,DDX52; concentration: 4mM,1.18 ± 0.07
same,NP40-soluble protein abundance,DDX52; concentration: 6mM,1.22 ± 0.038
same,NP40-soluble protein abundance,DDX52; concentration: 8mM,1.28 ± 0.055
same,NP40-soluble protein abundance,DDX52; concentration: 10mM,1.39 ± 0.046
same,NP40-soluble protein abundance,NKIRAS1; concentration: 1mM,1 ± 0.033
same,NP40-soluble protein abundance,NKIRAS1; concentration: 2mM,1.025 ± 0.0079
same,NP40-soluble protein abundance,NKIRAS1; concentration: 4mM,0.981 ± 0.024
same,NP40-soluble protein abundance,NKIRAS1; concentration: 6mM,0.988 ± 0.027
same,NP40-soluble protein abundance,NKIRAS1; concentration: 8mM,1 ± 0.018
same,NP40-soluble protein abundance,NKIRAS1; concentration: 10mM,0.9796 ± 0.0011
same,NP40-soluble protein abundance,POLG2; concentration: 1mM,0.994 ± 0.073
same,NP40-soluble protein abundance,POLG2; concentration: 2mM,1.03 ± 0.056
same,NP40-soluble protein abundance,POLG2; concentration: 4mM,0.996 ± 0.072
same,NP40-soluble protein abundance,POLG2; concentration: 6mM,1.06 ± 0.051
same,NP40-soluble protein abundance,POLG2; concentration: 8mM,1.07 ± 0.043
same,NP40-soluble protein abundance,POLG2; concentration: 10mM,1.05 ± 0.021
same,NP40-soluble protein abundance,PRKRIP1; concentration: 1mM,1.03 ± 0.053
same,NP40-soluble protein abundance,PRKRIP1; concentration: 2mM,1.14 ± 0.12
same,NP40-soluble protein abundance,PRKRIP1; concentration: 4mM,1.1 ± 0.11
same,NP40-soluble protein abundance,PRKRIP1; concentration: 6mM,1.14 ± 0.073
same,NP40-soluble protein abundance,PRKRIP1; concentration: 8mM,1.16 ± 0.1
same,NP40-soluble protein abundance,PRKRIP1; concentration: 10mM,1.15 ± 0.15
same,NP40-soluble protein abundance,SNX6; concentration: 1mM,0.992 ± 0.031
same,NP40-soluble protein abundance,SNX6; concentration: 2mM,1.03 ± 0.12
same,NP40-soluble protein abundance,SNX6; concentration: 4mM,0.991 ± 0.069
same,NP40-soluble protein abundance,SNX6; concentration: 6mM,1.03 ± 0.076
same,NP40-soluble protein abundance,SNX6; concentration: 8mM,1 ± 0.077
same,NP40-soluble protein abundance,SNX6; concentration: 10mM,1.03 ± 0.079
same,NP40-soluble protein abundance,TFIP11; concentration: 1mM,1.01 ± 0.028
same,NP40-soluble protein abundance,TFIP11; concentration: 2mM,1.01 ± 0.033
same,NP40-soluble protein abundance,TFIP11; concentration: 4mM,1.07 ± 0.042
same,NP40-soluble protein abundance,TFIP11; concentration: 6mM,1.08 ± 0.05
same,NP40-soluble protein abundance,TFIP11; concentration: 8mM,1.09 ± 0.015
same,NP40-soluble protein abundance,TFIP11; concentration: 10mM,1.13 ± 0.039
same,NP40-soluble protein abundance,UniProt Q9BY77|Q9BY77-2; concentration: 1mM,1 ± 0.038
same,NP40-soluble protein abundance,UniProt Q9BY77|Q9BY77-2; concentration: 2mM,1.06 ± 0.064
same,NP40-soluble protein abundance,UniProt Q9BY77|Q9BY77-2; concentration: 4mM,1.04 ± 0.042
